Source: ChEMBL document CHEMBL3433997, “St. Jude Leishmania screening dataset” (2016)
Values joined by “and” are separate entries in the source; they are usually repeats but may differ in a detail not shown here. Equal entries are not always repeated.

Tests used:
Format in all cases: functional
[1] = target: Solute carrier family 2, facilitated glucose transporter member 1 (Homo sapiens) (UniProt P11166); assay: ST_JUDE_LEISH: Cytotoxicity at 2uM final concentration against transgenic Leishmania Mexicana promastigotes LmGLUT1 that are glucose transport deficient and complemented with the human glucose transporter GLUT1. Activity is measured by DNA content using SYBR green in vitro
Solute carrier family 2, facilitated glucose transporter member 1 (Homo sapiens), sequence (P11166 whole entry): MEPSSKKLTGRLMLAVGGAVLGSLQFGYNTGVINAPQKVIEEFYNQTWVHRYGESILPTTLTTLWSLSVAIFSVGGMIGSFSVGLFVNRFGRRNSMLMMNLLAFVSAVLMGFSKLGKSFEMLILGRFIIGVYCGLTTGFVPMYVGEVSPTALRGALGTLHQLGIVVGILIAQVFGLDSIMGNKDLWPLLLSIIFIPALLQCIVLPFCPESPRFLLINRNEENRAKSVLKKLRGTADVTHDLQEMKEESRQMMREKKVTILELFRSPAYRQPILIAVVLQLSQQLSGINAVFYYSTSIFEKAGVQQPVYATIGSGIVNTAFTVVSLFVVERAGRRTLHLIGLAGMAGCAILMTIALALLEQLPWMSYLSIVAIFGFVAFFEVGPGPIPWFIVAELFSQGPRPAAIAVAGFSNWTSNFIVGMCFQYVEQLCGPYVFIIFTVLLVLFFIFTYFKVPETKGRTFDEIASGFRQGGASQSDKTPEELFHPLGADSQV

[2] = target: Hexose transporter 1 (Plasmodium falciparum) (UniProt O97467); assay: ST_JUDE_LEISH: Cytotoxicity at 2uM final concentration against transgenic Leishmania Mexicana promastigotes LmPfHT that are glucose transport deficient and complemented with the Plasmodium falciparum hexose transporter. Activity is measured by DNA content using SYBR green in vitro
[3] = target: Glucose transporter (Leishmania mexicana) (UniProt O61059); assay: ST_JUDE_LEISH: Cytotoxicity at 2uM final concentration against transgenic Leishmania Mexicana promastigotes LmGT2 that are glucose transport deficient and complemented with the L. Mexicana glucose transporter 2. Activity is measured by DNA content using SYBR green in vitro

SMILES | inhibition [1] | inhibition [2] | inhibition [3]
COc1ccc2nccc([C@@H](O)CN3CCC(NC(=O)C(=Cc4ccc(Cl)cc4Cl)c4ccc(-c5ccccc5)cc4)CC3)c2c1 | 6.27% | 4.58% | 4.7%
CC(C)C[C@H](NC(=O)c1ccc(OCCN2CCOCC2)cc1)C(=O)N[C@H](/C=N/N(C)C(=O)c1ccccc1)CCc1ccccc1 | 3.84% | 8.34% | 2.75%
CCCC(=O)c1cnc2c(Oc3cc(Cl)ncn3)cccc2c1Nc1ccccc1C | 6.96% | 4.84% | 6.89%
CCc1cc(I)c2c(c1)C(NCCCNc1cc(=O)c3ccccc3[nH]1)CCN2 (stereo not given) | 2.28% | 4.39% | 1.86%
Cc1cc(OCCCN2CCC(NS(=O)(=O)c3ccc(Cl)c(Cl)c3)CC2)c2ccccc2n1 | 4.28% | 4.69% | 4.76%
COc1ccc(S(=O)(=O)N(CCCN2CCN(C)CC2)Cc2csc(-c3ccc(CNCc4ccccc4)cc3)n2)cc1 | -1.13% | 2.47% | 1.67%
Cc1nc(Cl)c2c(-c3ccccc3)csc2n1 | 0.55% | -0.74% | -0.21%
N=C(N)Nc1nc(-c2cccc(NC(=O)NCc3ccc(OC(F)(F)F)cc3)c2)cs1 | 1.51% | 0.95% | 0.07%
O=C(N[C@@H](CC1CCCCC1)C(=O)NCCN1CCCCC1)c1ccc(O)c(-c2cccc(C(F)(F)F)c2)c1 | 2.41% | 3.95% | -0.49%
Cc1cc(N(C)C)nc(Nc2ccc(NC(=O)c3ccc(F)cc3)cc2)n1 | 5.57% | 8.06% | 3.85%
CCOc1ccc(C2CCN(CCCCNC(=O)c3ccc(NC(=O)c4ccc(Cl)cc4)cc3)CC2)c(Cl)c1 | 1.99% | 4.55% | 1.92%
CCN(CC)/C(=N/C(=N)Nc1ccc(C)cc1)NCCCCCCN/C(=N\C(=N)Nc1ccc(C)cc1)N(CC)CC | 7.79% | 5.77% | 5.53%
COc1ccc(C2CC(c3cccs3)=NN2C(=O)CNc2ccccc2F)cc1OC (stereo not given) | 2.69% | 1.72% | 2.76%
CN1CCN(c2ccnc3cc4ccccc4cc23)CC1 | -3.09% | -3.08% | -0.9%
COc1ccc(-c2cnc3[nH]cc(-c4ccc(C(=O)O)c(C)c4)c3c2)cn1 | 0.31% | -0.48% | 0.32%
C=CCc1cc(Br)ccc1OCCCOc1c(N)nc(N)nc1N | 6.42% | 7.13% | 3.62%
O=[N+]([O-])c1ccc2c(-c3ccccc3)c(-c3ccccc3)n(O)c2c1 | 2.37% | 3.54% | 0.3%
COc1ccc2nccc([C@@H](O)CN3CCC(NCc4ccc5c(c4)sc(=O)n5C)CC3)c2c1 | -0.15% | 0.84% | -1.7%

SMILES | inhibition [1] | inhibition [2] | inhibition [3]
COc1cc2nc(NCC3CCCO3)n3nc(-c4ccccc4)nc3c2cc1OC (stereo not given) | 8.44% | 6.19% | 2.53%
CCNC(=O)c1ccc(-n2nc(C)cc2-c2ccccc2)cc1 | 2.66% | 3.31% | -0.67%
c1csc(-c2nc(N3CCCCC3)ncc2-c2ccsc2)n1 | 4.57% | 4.73% | 2.33%
N=C1NC(c2ccccc2)(c2ccccc2)C(=O)N1C1CCCCC1 | 3.46% | 3.28% | 1.18%
N#Cc1ccc2c(c1)CN(CC[C@H]1CC[C@H](NC(=O)/C=C/c3c[nH]c4ccccc34)CC1)CC2 | 7.48% and 1.99% | 6.9% and 1.06% | 5.69% and -2.35%
CC(=O)Nc1ccc(CN2CCC(NC(=O)c3ccc(-c4cccc(F)c4)s3)CC2)cc1 | 1.73% | 0.06% | 0.34%
CCCNc1nc(Nc2ccccc2C)nc2ccccc12 | 38.1% | 33.5% | 13.8%
COc1ccccc1CNc1ccnc(NCCc2cccc(C(F)(F)F)c2)n1 | 7.85% | 8.92% | 2.54%
CC(=O)Nc1ccc(OCCCCN(Cc2ccccc2C(F)(F)F)c2ccc(C(F)(F)F)c(C#N)c2)c(Cl)c1 | 0.27% | 3.28% | 0.64%
N#Cc1ccc(N[C@@H](CC2CCCCC2)C(=O)Nc2ccc(-c3ccccc3)cc2)c2ccccc12 | 2.38% | 3.08% | 3.75%
Cc1c(N)ccc2[nH]c(-c3ccc(N)cc3)nc12 | 3.21% | 4.3% | 2.89%
CCn1c(=O)c(C(=O)Nc2cc(Cl)c(OC)cc2OC)nc2ccccc21 | 11.7% | 9.32% | 10.5%
CN1CCN(c2ccnc3ccc(NC(=O)N(C)c4ccc(Cl)c(Cl)c4)cc23)CC1 | -0.11% | 0.31% | 1.72%
FC(F)(F)c1ccc2[nH]c(-c3ccc(-c4ccc(CNCCN5CCNCC5)cc4)s3)nc2c1 | 9.4% | 10.4% | 9.03%
CN(C)CCCN1CCN(C(=O)c2cccc(-c3noc(C(F)(F)F)n3)c2)CC1 | 2.61% | 3.52% | 3.7%
O=S(=O)(c1c(Cl)cc(Cl)cc1Cl)N1CCCCC(c2ccc(Cl)cc2)=N1 | -1.49% | -1.87% | -1.41%
CC(=NNC(S)=NCc1ccco1)c1ccccn1 | 1.7% | 1.81% | 1.16%
